This is part of a sample that, as a whole, favours compounds with a hit. Of some 83,000 tested, about 20% had one in any assay.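 Growth was measured after 48 h exposure to one concentration of compound in 96-well plates. Values under 10 count as active.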 The source made the active and inactive calls.
system: NCI-H23 lung; test: NCI-60 one-dose screen, 48 h (100 = growth as untreated, 0 = no growth, -100 = all killed); settings: 10 µM unless noted

Row | SMILES | growth
1 | C=C1CCC2C3(C)COC(c4cc(F)cc(F)c4)OC3CCC2(C)C1CC(O)C1=CCOC1=O (stereo not drawn) | 64.9% (inactive)
2 | CC(=O)Nc1ccc(C(=O)NC(=S)Nc2ccc(S(N)(=O)=O)cc2)cc1 | 94.4% (inactive)
3 | COc1cc(C2CC(c3cc(OC)c(OC)c(OC)c3)=Nc3c(N)nc(N)nc3N2)ccc1Oc1nc(NCCO)nc(N2CCOCC2)n1 (stereo not drawn) | 95.8% (inactive)
4 | CC1=C(C(=O)c2ccccc2)C(c2cccc(Cl)c2Cl)n2c(nc3ccccc32)N1 (stereo not drawn) | 63% (inactive)
5 | CN1CCc2c(sc3ncnc(N/N=C/c4ccc(Cl)cc4Cl)c23)C1 | 12.2% (inactive)
6 | O=C(COc1ccc(NC(=O)Nc2ccc(Cl)c(Cl)c2)cc1)N=Nc1c(O)[nH]c2ccc(Br)cc12 | -10.7% (active)
7 | Cn1cc(NC(=O)c2cc(NC(=O)c3ccc(C#Cc4ccccc4)cc3)cn2C)cc1C(=O)NCCCN1CCOCC1 | 58.9% (inactive)
8 | COCOc1cc2oc(C(=O)N[C@@H](Cc3ccccc3)C(O)C(=O)NCc3ccccc3)c(C)c(=O)c2cc1OCOC (stereo partly drawn) | 59.2% (inactive)
9 | Cc1ccc(C(=O)CSc2nc3ccc(C)cc3c(=O)n2-c2ccc(F)cc2)cc1 | 56.8% (inactive)
10 | CC(C)c1ccc2c(N)c(C(=O)Nc3ccc(C(F)(F)F)cn3)sc2n1 | 43.5% (inactive)
11 | CN(C)CCn1c2ccccc2c2nc3ccc([N+](=O)[O-])cc3nc21 | -9.77% (active)
12 | COc1cc2c(c(OC)c1OC)C(=O)CC(c1cccc(NC(=O)c3cc(NC(=O)[C@H](CO)NC(=O)OC(C)(C)C)ccc3Cl)c1)O2 (stereo partly drawn) | 37.3% (inactive)
13 | Cc1cccc(NC(=O)[C@]23CCC(C)(C)CC2C2=CCC4[C@@]5(C)C[C@@H](O)[C@H](O)[C@@](C)(CO)C5CC[C@@]4(C)[C@]2(C)CC3)c1 (stereo partly drawn) | -27.7% (active)
14 | CC(=O)Nc1ccc(-n2cnc3ccc(-c4ccc(O)cc4)cc32)cc1 | 41.3% (inactive)
15 | NC(=S)Nc1cccc(NC(N)=S)c1 | 98.5% (inactive)
16 | O=C(/C=C/c1ccc(O)c(O)c1)NC1CCOC1O (stereo not drawn) | 104% (inactive)
17 | CCN1C(=O)/C(=N\N=C(/C)c2ccc3c(c2)Nc2ccccc2S3)c2cc(Cl)ccc21 | 50.4% (inactive)

Row | SMILES | growth
18 | S=C(NCCc1ccccc1)Nc1ccc(OCc2nc3ccccc3[nH]2)cc1 | 104% (inactive)
19 | COc1ccc(-c2nc(SC(C)C)nc(NCCc3c[nH]c4ccccc34)c2C#N)cc1 | 45.6% (inactive)
20 | S=C(Nc1ccccc1)Nc1ccc(OCc2nc3ccccc3[nH]2)cc1 | 37% (inactive)
21 | CC1(C)CC[C@]2(C(=O)Nc3ccc(Br)cc3)CC[C@]3(C)C(=CCC4[C@@]5(C)C[C@@H](O)[C@H](O)[C@@](C)(CO)C5CC[C@]43C)C2C1 (stereo partly drawn) | 9.43% (active)
22 | CC12CC[C@@H]3[C@]4(C)COC(c5c(F)cccc5F)O[C@@H]4CC[C@@]3(C)[C@@H]1CC(C1=CCOC1=O)O2 (stereo partly drawn) | 62.1% (inactive)
23 | Cc1ccc(Cc2cnc(NC(=O)c3ccc(/C=C4\SC(=S)N(C)C4=O)cc3)s2)cc1 | 41.3% (inactive)
24 | CC(=O)Nc1ccc(-n2cnc3cc(-c4ccc(O)cc4)ccc32)cc1C(F)(F)F | 21.4% (inactive)
25 | Cn1cc(NC(=O)c2cc(NC(=O)c3ccc(/C=C/c4ccccc4)cc3)cn2C)cc1C(=O)NCCCN1CCOCC1 | 66.7% (inactive)
26 | CN(C)CCCNC(=O)c1cc(NC(=O)c2cc(NC(=O)c3ccc(/C=C/c4ccccc4)cc3)cn2C)cn1C | 43.9% (inactive)
27 | CC(=O)OC[C@@]1(C)C2CC[C@]3(C)C(CC=C4C5CC(C)(C)CC[C@]5(C(=O)Nc5ccc(Br)cc5)CC[C@]43C)[C@@]2(C)C[C@@H](OC(C)=O)[C@@H]1OC(C)=O (stereo partly drawn) | 45.6% (inactive)
28 | COc1ccc(NC(=O)Cn2c(O)c(N=Nc3ccc(S(N)(=O)=O)cc3)c3ccccc32)cc1 | 10.5% (inactive)
29 | S=C(Nc1ccc(OCc2nc3ccccc3[nH]2)cc1)NC1CCCCC1 | 101% (inactive)
30 | Cc1ccc(NC(=O)[C@]23CCC(C)(C)CC2C2=CCC4[C@@]5(C)C[C@@H](O)[C@H](O)[C@@](C)(CO)C5CC[C@@]4(C)[C@]2(C)CC3)cc1 (stereo partly drawn) | 29.5% (inactive)
31 | O=S(=O)(Nc1cccc(-n2cnc3cc(-c4ccc(O)cc4)ccc32)c1)C1CC1 | 38.5% (inactive)
32 | Cn1cc(-c2nnc(N)nc2-c2c[nH]c3ccccc23)c2cccnc21 | 65.7% (inactive)
33 | CN(C)c1ccnc(CNCCSC2(c3ccc(C(F)(F)F)cc3)c3ccccc3CCc3ccccc32)c1 | -31.8% (active)
